Molecules are shown by their SMILES. Active and inactive are the calls of the source.

The nature of assay [1]: small molecules captured by biotinylated probe aFSTL3 – biochemical, small-molecule microarray, fluorescence 635/667, stem cell growth factor project, primary screen (AID 1064).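 Also: measures binding of the biotinylated anti-FSTL3 antibody to printed compounds.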 To be noted: higher = more signal.
Assay [2] in a line: binders from COS7 lysate, DM2A8 probe, primary screen, torsin A project, cell lysate, small-molecule microarray, fluorescence 635/667 (AID 1065). To be noted: higher = more signal, COS7 lysate expressing mutant human TOR1A.
The nature of assay [3]: small molecules captured by biotinylated probe aFGF2 – biochemical, small-molecule microarray, fluorescence 635/667, stem cell growth factor project, primary screen (AID 1067).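 Also: measures binding of biotinylated aFGF2 protein to printed compounds on slides; z-score merges feature fluorescence and signal-to-noise across triplicate slides.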 To be noted: higher = more signal.
Assay [4] in a line: small molecules captured by biotinylated probe aFGF10 – biochemical, small-molecule microarray, fluorescence 635/667, stem cell growth factor project, primary screen (AID 1071).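 Also: score merges 667 nm spot intensity and signal to noise from triplicate slides.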 To be noted: higher = more signal.
In assay [5] the target is Neurogenic locus notch homolog protein 2 (Homo sapiens) (UniProt Q04721). Briefly: small molecules binding Notch2 protein – biochemical, small-molecule microarray, 635 nm fluorescence, stem cell growth factors, primary screen (AID 1073). To be noted: higher = more signal.
Chain of Neurogenic locus notch homolog protein 2 (Homo sapiens) (Q04721 whole entry, looked up, canonical isoform): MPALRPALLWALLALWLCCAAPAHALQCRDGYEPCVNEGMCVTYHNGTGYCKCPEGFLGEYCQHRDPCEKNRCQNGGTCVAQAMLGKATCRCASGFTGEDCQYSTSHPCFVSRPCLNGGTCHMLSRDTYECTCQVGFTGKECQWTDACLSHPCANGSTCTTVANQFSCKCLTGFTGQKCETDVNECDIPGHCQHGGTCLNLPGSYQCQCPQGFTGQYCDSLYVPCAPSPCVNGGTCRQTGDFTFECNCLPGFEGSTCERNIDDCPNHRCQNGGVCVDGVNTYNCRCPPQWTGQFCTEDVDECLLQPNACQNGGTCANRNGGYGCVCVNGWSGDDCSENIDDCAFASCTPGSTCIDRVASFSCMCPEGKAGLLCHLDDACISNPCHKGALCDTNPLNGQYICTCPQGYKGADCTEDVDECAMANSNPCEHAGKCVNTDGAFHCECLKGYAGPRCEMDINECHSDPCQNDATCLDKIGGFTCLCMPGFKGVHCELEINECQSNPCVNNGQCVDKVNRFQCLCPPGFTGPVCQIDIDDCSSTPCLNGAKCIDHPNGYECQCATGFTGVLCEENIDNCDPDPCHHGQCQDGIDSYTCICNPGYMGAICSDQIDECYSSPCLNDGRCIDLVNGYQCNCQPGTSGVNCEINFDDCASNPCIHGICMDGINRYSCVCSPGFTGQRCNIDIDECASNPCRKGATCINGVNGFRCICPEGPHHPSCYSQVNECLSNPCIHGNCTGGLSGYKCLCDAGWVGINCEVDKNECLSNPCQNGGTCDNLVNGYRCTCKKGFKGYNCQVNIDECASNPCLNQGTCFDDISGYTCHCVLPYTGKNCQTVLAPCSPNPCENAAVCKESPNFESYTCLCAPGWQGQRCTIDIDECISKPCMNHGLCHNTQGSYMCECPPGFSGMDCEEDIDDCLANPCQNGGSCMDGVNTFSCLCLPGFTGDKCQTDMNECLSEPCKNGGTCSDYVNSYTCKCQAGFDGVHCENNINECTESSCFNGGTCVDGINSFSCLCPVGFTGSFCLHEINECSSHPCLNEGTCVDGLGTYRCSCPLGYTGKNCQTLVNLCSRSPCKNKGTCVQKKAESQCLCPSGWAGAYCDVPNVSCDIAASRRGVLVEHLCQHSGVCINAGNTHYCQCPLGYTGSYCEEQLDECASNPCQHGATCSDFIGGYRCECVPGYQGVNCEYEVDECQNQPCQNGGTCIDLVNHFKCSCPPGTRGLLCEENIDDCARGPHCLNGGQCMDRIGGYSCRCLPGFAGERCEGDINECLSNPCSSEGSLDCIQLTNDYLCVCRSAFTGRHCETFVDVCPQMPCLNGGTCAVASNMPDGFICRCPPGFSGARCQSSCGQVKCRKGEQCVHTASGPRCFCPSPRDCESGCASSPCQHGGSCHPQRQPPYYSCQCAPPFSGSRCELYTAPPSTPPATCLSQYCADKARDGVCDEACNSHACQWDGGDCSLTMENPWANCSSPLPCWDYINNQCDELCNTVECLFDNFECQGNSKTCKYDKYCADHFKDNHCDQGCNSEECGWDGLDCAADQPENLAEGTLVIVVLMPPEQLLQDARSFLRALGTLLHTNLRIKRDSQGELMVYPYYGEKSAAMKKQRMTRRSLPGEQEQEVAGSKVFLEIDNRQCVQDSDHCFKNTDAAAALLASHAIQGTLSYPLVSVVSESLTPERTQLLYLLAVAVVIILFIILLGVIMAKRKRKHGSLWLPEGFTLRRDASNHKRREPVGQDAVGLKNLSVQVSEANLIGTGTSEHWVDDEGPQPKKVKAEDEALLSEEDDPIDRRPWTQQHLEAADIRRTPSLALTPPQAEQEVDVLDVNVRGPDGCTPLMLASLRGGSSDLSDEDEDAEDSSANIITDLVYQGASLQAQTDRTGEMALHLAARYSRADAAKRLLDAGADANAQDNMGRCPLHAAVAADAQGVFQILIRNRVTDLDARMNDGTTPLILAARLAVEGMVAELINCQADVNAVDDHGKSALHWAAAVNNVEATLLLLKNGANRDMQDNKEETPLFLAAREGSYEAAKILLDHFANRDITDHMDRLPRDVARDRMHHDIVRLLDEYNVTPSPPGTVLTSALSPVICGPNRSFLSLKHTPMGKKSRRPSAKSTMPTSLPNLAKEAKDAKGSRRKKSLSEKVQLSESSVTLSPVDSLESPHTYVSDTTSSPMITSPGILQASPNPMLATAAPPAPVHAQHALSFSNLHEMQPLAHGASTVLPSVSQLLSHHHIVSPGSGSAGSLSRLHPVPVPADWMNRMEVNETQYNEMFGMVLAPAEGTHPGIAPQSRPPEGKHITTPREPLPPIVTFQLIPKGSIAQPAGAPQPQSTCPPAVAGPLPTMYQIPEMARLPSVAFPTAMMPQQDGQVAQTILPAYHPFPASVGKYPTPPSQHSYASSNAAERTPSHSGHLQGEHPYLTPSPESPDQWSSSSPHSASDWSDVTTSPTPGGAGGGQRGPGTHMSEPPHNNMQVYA
In assay [6] the target is Pro-neuregulin-1, membrane-bound isoform (Homo sapiens) (UniProt Q02297). The experiment in a line: small molecules binding neuregulin-1 protein – biochemical, small-molecule microarray, fluorescence 635/667, psychiatric disease protein project, primary screen (AID 1075).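 Also: score combines 667 nm spot fluorescence with signal to noise.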 To be noted: NRG1 binding, 635 nm fluorescence, higher = more signal.
Chain of Pro-neuregulin-1, membrane-bound isoform (Homo sapiens) (Q02297 whole entry, looked up, the tested form may be a part, canonical isoform): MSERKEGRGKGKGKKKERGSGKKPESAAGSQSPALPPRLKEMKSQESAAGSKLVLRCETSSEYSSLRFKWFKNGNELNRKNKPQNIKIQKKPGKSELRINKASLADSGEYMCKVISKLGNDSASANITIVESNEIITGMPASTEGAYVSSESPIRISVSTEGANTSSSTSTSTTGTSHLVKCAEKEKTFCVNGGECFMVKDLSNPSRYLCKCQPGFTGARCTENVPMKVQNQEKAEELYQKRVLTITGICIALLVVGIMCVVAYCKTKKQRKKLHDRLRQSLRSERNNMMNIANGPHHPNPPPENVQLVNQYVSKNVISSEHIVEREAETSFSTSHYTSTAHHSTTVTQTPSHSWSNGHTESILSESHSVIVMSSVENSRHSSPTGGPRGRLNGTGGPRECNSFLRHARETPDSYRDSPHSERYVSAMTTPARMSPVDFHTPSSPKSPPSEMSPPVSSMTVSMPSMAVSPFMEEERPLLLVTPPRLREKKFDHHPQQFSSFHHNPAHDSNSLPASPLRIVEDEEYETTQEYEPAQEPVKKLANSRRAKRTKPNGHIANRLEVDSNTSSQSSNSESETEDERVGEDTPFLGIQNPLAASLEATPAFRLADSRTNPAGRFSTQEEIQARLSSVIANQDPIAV
Assay [7] deals with Neuregulin-1 EGF-like domain. The experiment in a line: small molecules binding NRG1 EGF domain – biochemical, small-molecule microarray, 635 nm fluorescence, primary screen (AID 1081).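 Also: binding of the protein to compounds printed on small-molecule microarray slides.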 To be noted: higher = more signal.
Assay [8] can be described thus: FRG1 expression reporter modulators in myotubes – cell-based, C2C12 myotubes, firefly/Renilla luciferase, luminescence, FRG1 inhibition for FSHD, primary screen (AID 1084). To be noted: FRG1 promoter luciferase, higher = more signal, called active from +8 up or from −8 down.
The nature of assay [9]: small molecules captured by biotinylated probe aFST – biochemical, small-molecule microarray, fluorescence 635/667, stem cell growth factor project, primary screen (AID 1086).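 Also: score merges 667 nm fluorescence with signal-to-noise of each printed compound spot.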 To be noted: higher = more signal.
The nature of assay [10]: binders of probe aHhip on microarray, primary screen, stem cell growth factor project, biochemical, small-molecule microarray, fluorescence 635/667 (AID 1087).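 Also: score merges spot fluorescence at 667nm with spot signal to noise ratio.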 To be noted: higher = more signal.
The test system of assay [11] is PRMT1 (protein arginine N-methyltransferase 1). The experiment in a line: small molecules binding arginine methyltransferase PRMT1 – biochemical, small-molecule microarray, 635 nm fluorescence, primary screen (AID 1088).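 Also: binding of Prmt1 protein to compounds spotted on small-molecule microarray slides.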 To be noted: higher = more signal.
A short description of assay [12]: growth effects on S. cerevisiae YJM789 – YJM789 clinical isolate, OD600, 24 h, basal, primary screen (AID 1089).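 Also: growth of clinical yeast isolate S. cerevisiae YJM 789 seeded 1000 cells per well; test concentration not given here.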 To be noted: higher = more signal, called active from +8 up or from −8 down.
Assay [13] can be described thus: S. pombe growth modifiers, basal conditions – strain 972, OD600, 24 h, no modulator, primary screen (AID 1090).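 Also: basal condition with compound alone and no growth modifier present; test concentration not given here.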 To be noted: S. pombe 972 growth, higher = more signal, called active from +8 up or from −8 down.
Assay [14] can be described thus: budding yeast growth modifiers under rapamycin – strain BY4716, OD600, 96 h, primary screen (AID 1091). Also: test concentration not given here. To be noted: S. cerevisiae BY4716 + rapamycin, higher = more signal, called active from +8 up or from −8 down.
The target of assay [15] is Torsin-1A-interacting protein 2 (Homo sapiens) (UniProt Q8NFQ8). Briefly: small molecules binding lysate-expressed LULL1 – cell lysate, human LULL1 lysate, 635/667 nm fluorescence, primary screen (AID 1092).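 Also: probe is lysate of COS7 cells overexpressing human LULL1; score merges per-feature 667 nm fluorescence with signal-to-noise.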 To be noted: small-molecule microarray, hLULL1 lysate binding, 635 nm fluorescence; higher = more signal.
Chain of Torsin-1A-interacting protein 2 (Homo sapiens) (Q8NFQ8 whole entry, looked up): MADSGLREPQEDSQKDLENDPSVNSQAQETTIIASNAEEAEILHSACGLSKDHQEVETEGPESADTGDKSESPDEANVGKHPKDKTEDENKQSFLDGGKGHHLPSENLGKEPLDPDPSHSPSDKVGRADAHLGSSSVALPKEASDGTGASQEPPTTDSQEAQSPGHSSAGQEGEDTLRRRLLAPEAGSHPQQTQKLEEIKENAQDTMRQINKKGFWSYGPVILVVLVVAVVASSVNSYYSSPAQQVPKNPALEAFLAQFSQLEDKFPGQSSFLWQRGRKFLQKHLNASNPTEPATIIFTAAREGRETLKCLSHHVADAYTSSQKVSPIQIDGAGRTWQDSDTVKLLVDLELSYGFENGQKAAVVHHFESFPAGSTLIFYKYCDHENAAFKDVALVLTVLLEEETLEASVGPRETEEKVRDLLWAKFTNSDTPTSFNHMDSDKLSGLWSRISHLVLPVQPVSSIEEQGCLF
A short description of assay [16]: optical density change of DRC41 E. coli – strain DRC41, OD650, 24 h, E. coli filamentation project, primary screen (AID 1093).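 Also: MC1000 strain lacking acrAB efflux and sulA so SOS filamentation is blocked; test concentration not given here.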 To be noted: E. coli DRC41 growth, higher = more signal, called active from +8 up or from −8 down.
Assay [17] can be described thus: probe aLefty2 binding to arrayed compounds – biochemical, biotinylated probe, 635/667 nm fluorescence, primary screen (AID 1094).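 Also: score merges spot fluorescence near 667 nm with spot signal-to-noise ratio.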 To be noted: small-molecule microarray, higher = more signal.
Assay [18] has as its system Noggin (protein binding on small-molecule microarray). The experiment in a line: small molecules binding Noggin protein – biochemical, 635/667 nm fluorescence, primary screen (AID 1095).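 Also: score merges 667 nm feature fluorescence with signal to noise over triplicate slides.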 To be noted: 635 nm fluorescence, higher = more signal.
The target in assay [19] is Neurogenic locus notch homolog protein 3 (Homo sapiens) (UniProt Q9UM47). The experiment in a line: small molecules binding NOTCH3 protein – biochemical, 635/667 nm fluorescence, primary screen (AID 1096). To be noted: small-molecule microarray, 635 nm fluorescence, higher = more signal.
A short description of assay [20]: probe aEGFR binding to arrayed compounds – biochemical, biotinylated probe, 635/667 nm fluorescence, primary screen (AID 1097).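 Also: probe is a biotinylated anti-EGFR antibody binding compounds printed on slides; score combines fluorescence near 667 nm and signal to noise of each spot.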 To be noted: small-molecule microarray, higher = more signal.

Take `CC(=O)n1cc(C(O)C2C=CC3C(=O)N(c4ccccc4)C(=O)C3N2Nc2ccc(C(C)C)cc2)c2ccccc21` (stereo not given): the composite z-score in assay [1] was determined as 0.657; in assay [2] it was 0.249; in [3], 0.125; in [4], 0.899; in assay [5], 1.55; in [6], 1.95. In addition, the composite z-score in assay [7] was 1.15; in [9] it was 1.07; in assay [10] it was -0.0645; in assay [11] it was 1.22; in assay [15], 3.27; in [17] it was 0.353. Besides, the composite z-score in assay [18] is -0.706; in assay [19], 1.04; in assay [20] it was 0.0786. Also, the z-score in assay [8] was -0.833 (inactive); in assay [12] it was -0.314 (inactive); in assay [13], 0.713 (inactive); in [14], 0.0496 (inactive); in assay [16] it was -0.811 (inactive).

Regarding `C=CCC(OC(C)=O)[C@@H]1[C@@H](N(Cc2ccc(-c3ccccc3)cc2)C(=O)Cc2ccc(F)cc2)c2cc(OCCCO)ccc2N1C(=O)Cc1ccc2ccccc2c1` (stereo not given in full), the composite z-score was -0.0873 in assay [1]; -0.286 in assay [2]; -0.0271 in assay [3]; -0.214 in assay [4]; -0.821 in assay [5]; -0.0447 in assay [6]. Moreover, the composite z-score in [7] was -0.84; in [9], 0.252; in [10], -0.0047; in assay [11], -0.848; in [15], 2.46; in assay [17], 0.385. The composite z-score in assay [18] is 0.115; in [19], 0.151; in [20], -0.0828. Further, the z-score in assay [8] was 0.0197 (inactive); in assay [12], -0.106 (inactive); in assay [13], 0.412 (inactive); in assay [14] it was 0.0926 (inactive); in [16], 0.708 (inactive).

Take `COc1ccc(CCNC(=O)[C@@]2(Cc3ccccc3I)c3ccccc3C(=O)N(Cc3ccccc3Cl)[C@H]2c2ccc(CO)cc2)cc1`: the composite z-score in [1] turned out to be 0.696; in assay [2], 0.348; in assay [3], 0.189; in assay [4] it was 0.0625; in assay [5] it was 0.0077; in assay [6], 1.8. The composite z-score in assay [7] was 1.22; in assay [9] it was 0.262; in [10] it was 0.674; in [11] it was 1.46; in assay [15], 2.35; in assay [17], 0.23. Moreover, the composite z-score in assay [18] is -0.383; in [19], 0.0854; in [20], 0.0284. Besides, the z-score was -3.44 (inactive) in [8]; -0.372 (inactive) in [12]; -0.645 (inactive) in assay [13]; -0.0387 (inactive) in assay [14]; -1.3 (inactive) in assay [16].

Consider `Cc1ccc([C@H]2C(C(=O)O)=C[C@@H](C(C)(C)C)N2S(=O)(=O)c2ccc(C)cc2)cc1`, for which the composite z-score in assay [1] is 0.137; in [2], -0.0985; in assay [3] it was 0.17; in assay [4], 0.965; in assay [5] it was 1.55; in [6], 1.54. Also, the composite z-score in assay [7] worked out at 1.17; in [9], 0.734; in assay [10], 0.235; in assay [11], 1.39; in assay [15], 3.25; in [17], 0.118. The figures for the composite z-score in assay [18], in assay [19] and in [20] were 0.101, 1.04 and 0.155, respectively. Moreover, the z-score was -2.04 (inactive) in assay [8]; -0.225 (inactive) in [12]; 0.289 (inactive) in assay [13]; 0.118 (inactive) in [14]; -1.01 (inactive) in assay [16].

With `CC(C)CCC[C@@H](C)[C@H]1CC[C@@]2(C)C3=C(CC[C@]12C)[C@@]1(C)CC[C@H](OC(=O)c2ccccc2)C(C)(C)C1CC3` (stereo not given in full), the composite z-score is -0.438 in assay [1]; 0.299 in [2]; -0.0916 in assay [3]; 0.157 in assay [4]; 0.474 in [5]; 0.0304 in assay [6]. The composite z-score in assay [7] is -0.0239; in [9] it was 0.526; in [10], 0.93; in [11] it was -0.0528; in assay [15], -0.11; in [17], -0.193. For the same compound, the results for the composite z-score in assay [18], in [19] and in [20] were 0.559, 0.316 and -0.0828, respectively. Besides, the z-score in [8] was -0.374 (inactive); in assay [12] it was -1.9 (inactive); in assay [13], -0.547 (inactive); in assay [14], -0.568 (inactive); in assay [16], 1.59 (inactive).

The values are drawn from PubChem BioAssay.
